High-throughput results (PubChem)
tim23-1 inh – inhibits growth of tim23-1 mutant yeast; S. cerevisiae tim23-1 growth, BacTiter-Glo luminescence, 24 h; inhibition, % at 20 µM; 330,000 compounds, 1.3% hits;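 active means growth inhibition of the mutant yeast at or above 50%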;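 further: temperature-sensitive mutant grown at 25 °C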
tim10-1 inh – inhibits growth of tim10-1 mutant yeast; 330,000 compounds, 2.2% hits; inhibition, % at 20 µM; S. cerevisiae tim10-1 ts strain growth, BacTiter-Glo, 24 h;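 active means inhibition of at least 40%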;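 further: mutant grown at 25 °C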
TIM10 inh – TIM10 yeast growth inhibition. S. cerevisiae TIM10 strain growth, BacTiter-Glo luminescence, 24 h. inhibition, % at 10 µM. 330,000 compounds, 1.4% hits. AID 463195;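 active means inhibition of 40% or more at the single tested concentration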;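 further: wild-type TIM10 isogenic control strain grown at permissive 25 °C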
ATG4B inh – blocks human ATG4B protease cleavage of LC3 substrate. Q9Y4P1. ATG4B cleavage of LC3-PLA2, NBD-HPC fluorescence, 1 h. inhibition, % at 8.33 µM. 340,000 compounds, 0.51% hits; in the data active means inhibition above about 40%
Target sequence (Q9Y4P1 whole entry, looked up): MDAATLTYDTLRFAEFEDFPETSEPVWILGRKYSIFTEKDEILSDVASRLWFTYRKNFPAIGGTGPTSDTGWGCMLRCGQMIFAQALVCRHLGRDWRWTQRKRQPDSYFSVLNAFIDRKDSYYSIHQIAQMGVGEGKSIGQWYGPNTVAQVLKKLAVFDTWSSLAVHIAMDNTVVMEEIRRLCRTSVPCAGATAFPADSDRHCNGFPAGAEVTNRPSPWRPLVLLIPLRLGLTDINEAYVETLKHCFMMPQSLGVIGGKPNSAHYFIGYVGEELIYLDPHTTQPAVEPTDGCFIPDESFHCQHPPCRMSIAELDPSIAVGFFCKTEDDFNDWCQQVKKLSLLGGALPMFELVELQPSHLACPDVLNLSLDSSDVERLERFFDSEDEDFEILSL
PfHsp90 set2 – inhibits growth of yeast expressing Plasmodium falciparum Hsp90 | S. cerevisiae expressing PfHsp90, BacTiter-Glo ATP, 48 h; yeast lacking PDR1 and PDR3 efflux regulators | inhibition, % at 9.4 µM | 310,000 compounds, 0.32% hits | AID 504621;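 active means every replicate shows inhibition above about 80%, whatever the replicate mean, limit read from the data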
SKKanGAS inh – blocks kanamycin growth of S. pyogenes SKKanGAS strain | inhibition, % at 7.5 µM | BacTiter-Glo, 6 h | 300,000 compounds, 1.3% hits;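 active means mean replicate score, as percent of positive control median, at least 50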;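 further: strain carries kanamycin resistance gene driven by streptokinase promoter and grows in 40 µg/ml kanamycin; loss of luminescence reflects streptokinase promoter inhibition or plain growth inhibition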
tim10-1 confirm – confirmation of tim10-1 mutant yeast growth inhibitors. S. cerevisiae tim10-1 ts strain growth, BacTiter-Glo, 24 h. shares compounds with tim10-1 inh. inhibition, % at 20 µM. 7,400 compounds, 56% hits. AID 463213;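 active means inhibition of yeast growth at or above a set limit in either of two repeat tests at 20 µM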;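 further: tim10-1 mutant grown at permissive 25 °C to find synthetic lethal compounds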
Each line names hits and unclear results; the compound was inactive in the other large screens (follow-up assays come after a bar, where shown). In the library only some 4.7% were active in any assay of this set; here they are far more common.

COC(=O)CC1COc2ccccc2N1S(=O)(=O)c1ccc(OC)cc1 (stereo not given)	none
Cc1cccc(OCC(=O)Nc2cc(C)ccc2O)c1	none
Cc1cc(C)n(CCc2nc(-c3ccc(C)o3)cs2)n1	none
COc1ccc(/C=N/NC(=O)c2cc(-c3ccccc3)nc3ccccc23)cc1O	none
O=C(CSc1nc2ccccc2c(=O)n1-c1ccc(F)cc1)Nc1ccc2c(c1)CCC2	tim10-1 inh 41 | tim10-1 confirm inactive
CO/N=C/CC(=O)c1cnc(-c2ccc(Cl)cc2)s1	tim10-1 inh 41 | tim10-1 confirm inactive
Cn1c(=O)n(C)c2cc(N3CCCCC3)c(NC(=O)c3cccc(Cl)c3)cc21	tim10-1 inh 42 | tim10-1 confirm inactive
O=C(NCC1CCCO1)c1ccc(NC(=O)C2CCCCC2C(=O)O)cc1 (stereo not given)	none
Cn1c(=O)c2c(nc(CN3CCCCC3)n2CCCc2ccccc2)n(C)c1=O	none
COc1ccc(NC(=O)N(CCC(C)C)C(C)c2ccccn2)c(OC)c1 (stereo not given)	tim10-1 inh 41 | tim10-1 confirm inactive
CSc1nc(-c2ccco2)nn1C(=O)c1ccc(C)cc1	none (no result: PfHsp90 set2)
Cc1ccc(OCC(=O)O/N=C(\N)Cc2cccs2)cc1C	tim10-1 inh 43.8 | tim10-1 confirm inactive
O=C1/C(=C/c2ccccn2)SC(=S)N1Nc1ncc(C(F)(F)F)cc1Cl	none (no result: tim23-1 inh, tim10-1 inh, TIM10 inh, SKKanGAS inh)
Clc1ccc(Cl)c2sc(N3CCCC3)nc12	tim10-1 inh 47 | tim10-1 confirm 37
COc1cc(COCC(O)CN2CCN(Cc3ccccc3)CC2)cc(OC)c1OC (stereo not given)	none
O=C(Nc1ccc(Cl)cc1)Nn1cnc2ccccc2c1=O	none
Cc1ccc(S(=O)(=O)/C(C#N)=C/c2c[nH]c3ccccc23)cc1	tim10-1 inh 49 | tim10-1 confirm inactive
